The target in experiment [1] is Lysosomal acid glucosylceramidase (Homo sapiens) (UniProt P04062). The experiment can be described thus: Glucocerebrosidase-p2 (AID 348; in the data active = potency below about 10 µM; note: potency is the fitted concentration of half-maximal effect). To be noted: purified GBA, blue fluorogenic substrate, 40 min. Summed up: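 Normal human glucocerebrosidase (0.2 nM) with blue fluorogenic substrate (80 uM final) in citrate/phosphate pH 5.9 with 10mM sodium taurocholate, 0.01% tween-20; 40 min RT, NaOH/glycine stop; fluorescence Ex 365/Em 440; AC50 from a titration from 0.6 nM upwards.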

Experiment [2] in a line: AP1 Signaling Pathway (AID 357).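 Note: ME-180 reporter cells stimulated with EGF at its EC50 level; % is set by controls: 0 for no effect and ±100 for the full control effect.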 To be noted: ME-180 AP-1-bla reporter, EGF-induced, beta-lactamase ratio, 5 h; at 7.69 µM (top of the series) unless noted. Summed up:
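AP-1-bla ME-180 cells, Opti-MEM + 0.5% dialyzed FBS, plated overnight 37 °C. Cpd titration + EC50 EGF, 5 h 37 °C. CCF4 2.5 h RT; ex 405, em 460/530 ratio → %activity, AC50.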

Experiment [3] has as its target Cytochrome P450 1A2 (Homo sapiens) (UniProt P05177). The experiment can be described thus: p450-cyp1a2 (AID 410; calls by dose curve; note: potency is the fitted concentration of half-maximal effect;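 for activity change, negative = inhibition: -100% = full effect of reference inhibitor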). To be noted: recombinant CYP1A2, luciferin-ME demethylation, luminescence; series mostly up to 57 µM. In short, it runs like this: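 20nM CYP1A2, 100uM Luciferin-ME (=Km), 100mM KPO4; cpd 10 min RT; +NADPH regen, 60 min RT; stop/detect 20 min; luminescence. Normalized to furafylline 57 uM = full inhibition.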

A short description of experiment [4]: Stat Signaling Pathway (AID 446).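 Note: ME-180 cervical cancer cells given 40 pM IL-6 alongside compound; SIE-controlled beta-lactamase reporter measured as 460/530 nm FRET emission ratio; % is set by controls: 0 for no effect and ±100 for the full control effect.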 To be noted: ME-180 (cervical carcinoma) SIE beta-lactamase reporter, IL-6 stimulated, 5 h; at 7.69 µM (top of the series) unless noted. Summed up: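 Overnight-plated ME-180 cells bearing a STAT Inducible Element beta-lactamase reporter; 5 h co-exposure to compound and 40 pM IL-6; values normalized to 300 pM IL-6 and 125 nM JAK inhibitor controls.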

The target of experiment [5] is Glucocorticoid receptor (Homo sapiens) (UniProt P04150). The experiment is described as follows: GR-EFC Redistribution (AID 451; calls by dose curve; note: potency is the fitted concentration of half-maximal effect). To be noted: CHO-K1 GR-EFC translocation, beta-gal luminescence, 2 h. In short, it runs like this:
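Translocation of GR-ED fusion to nuclear EA restores b-gal, read by luminescence after 1 h room-temperature detection. Engineered CHO-K1 biosensor cells, 1,000/well, exposed 2 h at 37 C to titrations up to 46 uM final.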

Experiment [6] deals with Cytochrome P450 3A4 (Homo sapiens) (UniProt P08684). The experiment is described as follows: qHTS Assay for Inhibitors and Substrates of Cytochrome P450 3A4 (AID 884; active = well fitted curve in the direction sought with a large enough effect; an effect the other way counts as inactive or inconclusive; note: % is set by controls: 0 for no effect and ±100 for the full control effect; nearly all actives have a fitted effect of over 50% in size). To be noted: recombinant CYP3A4, Luciferin-PPXE luminescence; series mostly up to 57.1 µM. In short, it runs like this: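 Luminescent readout of luciferin produced by CYP3A4 (20 nM) dealkylation of Luciferin-PPXE, 25 uM (its KM). NADPH-driven reaction ran 60 min at RT after 10 min compound preincubation; data scaled to 57 uM ketoconazole as 100% inhibition.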

Experiment [7] has the same target. The experiment is described as follows: qHTS Assay for Activators of Cytochrome P450 3A4 (AID 885; active = well fitted curve in the direction sought with a large enough effect; an effect the other way counts as inactive or inconclusive; note: potency is the fitted concentration of half-maximal effect; nearly all actives have a fitted effect of over 65% in size). To be noted: recombinant CYP3A4, Luciferin-PPXE luminescence, 60 min; series mostly up to 57.1 µM. Summed up: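 Using 20nM recombinant human CYP3A4 in potassium phosphate (200mM), substrate Luciferin-PPXE at 25uM, luminescent luciferin detection followed a 60-min RT NADPH reaction; data scaled to 57 uM ketoconazole.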
(In qHTS, concentration-response curves come from the screen itself.)

Experiment [8] addresses Cytochrome P450 2C19 (Homo sapiens) (UniProt P33261). The experiment can be described thus: qHTS Assay for Inhibitors and Substrates of Cytochrome P450 2C19 (AID 899; active = well fitted curve in the direction sought with a large enough effect; an effect the other way counts as inactive or inconclusive; note: potency is the fitted concentration of half-maximal effect; nearly all actives have a fitted effect of over 60% in size). To be noted: recombinant CYP2C19, luciferin-H EGE luminescence; series mostly up to 57.1 µM. Summed up:
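5nM enzyme + 10uM Luciferin-H EGE (=KM), 50mM KPO4; cpd pin-transferred, 10 min 37C; NADPH regen, 60 min 37C; stopped w/ luciferin detection reagent, 20 min; luminescence. Normalized to 57uM ketoconazole (AC100).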

Experiment [9] can be described thus: qHTS Assay for Lipid Storage Modulators (AID 1519; calls by dose curve). To be noted: Drosophila S3 cells, BODIPY lipid droplet/cell ratio, laser cytometry, cells loaded with oleic acid; for activity change, negative = inhibition: at 57.5 µM (top of the series). Summed up: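 Cells seeded at 5,000 per well were treated with compounds over a concentration series and loaded with oleic acid (400 uM, as added). Lipid droplet fluorescence (488 nm excitation, 500-530 nm channel) was read by laser-scanning cytometry and normalized to 20 uM Triacsin C.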

Experiment [10] in a line: Primary qHTS for small molecule stabilizers of the endoplasmic reticulum resident proteome: Secreted ER Calcium Modulated Protein (SERCaMP) assay (AID 1508630; active = well fitted curve in the direction sought with a large enough effect; an effect the other way counts as inactive or inconclusive; note: % is set by controls: 0 for no effect and ±100 for the full control effect). To be noted: SH-SY5Y GLuc-SERCaMP (Gaussia luciferase released on ER calcium loss) secretion, thapsigargin, luminescence; series mostly up to 38.4 µM. Summed up:
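The SH-SY5Y reporter protocol was run at 3 concentrations up to 38.3 uM (primary) or 11 concentrations (follow-up): 16 h compound, 100 nM thapsigargin for 4 h, then extracellular luciferase luminescence.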

Experiment [11] addresses Mitogen-activated protein kinase 10 (Mus musculus) (UniProt Q61831). The experiment can be described thus: JNK3 AlphaScreen Assay (AID 530).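 Note: kinase came from lysate of stimulated human HepG2 cells; signal reports phosphorylation of biotinylated GST-cJun 1-79 at Ser73 with 10 µM ATP; % is set by controls: 0 for no effect and ±100 for the full control effect.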 To be noted: JNK3 lysate, c-Jun phosphorylation; series mostly up to 57.1 µM. In short, it runs like this:
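Kinase buffer: 20 mM Tris-HCl pH 7.6, 10 mM MgCl2, 1 mM DTT, 0.1 mM Na3VO4, 0.01% Tween-20; ATP 10 uM. Substrate biotin-GST-cJun(1-79), enzyme from activated HepG2 lysates. Detection by Ser73 phospho-antibody AlphaScreen.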

For experiment [12], the target named is 3',5'-cyclic-AMP phosphodiesterase 4B (Homo sapiens) (UniProt Q07343). The experiment can be described thus: qHTS Assay for Inhibitors of PDE-IV (AID 607; active = well fitted activation curve with a large enough effect in the main read-out, with a control signal flat, not every such curve was filed as active; note: % of control where 0% means no effect). To be noted: HEK293 ACTOne CNG channel cells, membrane potential fluorescence; series mostly up to 22.9 µM. In short, it runs like this:
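Live HEK293 cells with a modified cyclic nucleotide-gated (CNG) channel report intracellular cAMP via membrane-potential dye fluorescence (ex 535/em 590 nm). Endogenous PDE-IV was targeted. Compounds were tested at up to 22.9 uM final; RO 20-1724 100 uM served as control.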

The target of experiment [13] is Cytochrome P450 2D6 (Homo sapiens) (UniProt P10635). The experiment can be described thus: qHTS Assay for Inhibitors and Substrates of Cytochrome P450 2D6 (AID 891; active = well fitted curve in the direction sought with a large enough effect; an effect the other way counts as inactive or inconclusive; note: potency is the fitted concentration of half-maximal effect; nearly all actives have a fitted effect of over 60% in size). To be noted: recombinant CYP2D6, luciferin-ME EGE luminescence; series mostly up to 57.1 µM. In short, it runs like this:
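Luminescent read-out of luciferin formed by 5 nM human CYP2D6 demethylating 30 uM Luciferin-ME EGE (Km level) over 60 min at room temperature after NADPH regeneration addition. Data normalized to full inhibition by 1.43 uM quinidine.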

Experiment [14] is described as follows: NFAT Signaling Pathway (AID 444). To be noted: Jurkat NFAT-bla M1, carbachol, beta-lactamase ratio, 5 h; at 7.69 µM (top of the series) unless noted. Summed up: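 Read-out: CCF4 FRET ratio (460 nm/530 nm) after 1 h RT dye loading, used for %activity and AC50 from titration series. Cells: Jurkat NFAT-β-lactamase/M1 line, treated with compound plus 1 uM carbachol for 5 h, 37 °C.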

Experiment [15] deals with Glucocorticoid receptor (Homo sapiens) (UniProt P04150). The experiment can be described thus: GR-GFP Redistribution (AID 450;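 active = compounds whose dose series gives a full or clear partial fitted curve of increased nuclear translocation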; note: potency is the fitted concentration of half-maximal effect). To be noted: U2OS GR-GFP nuclear translocation, laser cytometry, 2 h.
The nature of experiment [16]: Confirmation and Secondary Assay for Modulators of Hemoglobin Beta Chain Splicing at IVS2 654 locus (AID 910; active = well fitted curve in the direction sought with a large enough effect; an effect the other way counts as inactive or inconclusive;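 note: HeLa cells stably carrying EGFP split by mutant beta-globin IVS2-654 intron; per-well total GFP intensity by laser scanning cytometry after 2-day treatment; % of control where 0% means no effect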). To be noted: HeLa EGFP-654 splicing reporter, GFP fluorescence, 48 h; series mostly up to 38.3 µM. Summed up:
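Readout: per-well total peak green fluorescence (488 nm ex, 500–520 nm em) from objects 5–250 µm, reflecting correct splicing of an EGFP-654 reporter. Compounds were applied for 2 days at 37 °C to overnight-plated HeLa EGFP-654 cells; controls were DMSO and 500 nM IVS2-654 PNA.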

A short description of experiment [17]: Confirmation and Secondary Assay for Modulators of Hemoglobin Beta Chain Splicing at IVS2 705 locus (AID 930; active = well fitted curve in the direction sought with a large enough effect; an effect the other way counts as inactive or inconclusive;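 note: HeLa cells stably expressing the EGFP-705 splicing reporter; GFP fluorescence per well restored by corrected splicing of the IVS2-705 intron in EGFP; % of control where 0% means no effect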). To be noted: HeLa EGFP-705 splicing reporter, GFP fluorescence, 48 h; series mostly up to 38.3 µM. Summed up: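 HeLa IVS2-705 EGFP reporter cells, 500/well, compound 2 d at 37C; correct splicing yields fluorescent EGFP. Control: 500 nM antisense PNA. Read-out: total peak GFP intensity.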

The target in experiment [18] is Ubiquitin carboxyl-terminal hydrolase 1 (Homo sapiens) (UniProt O94782). The experiment can be described thus: Inhibitors of USP1/UAF1: Pilot qHTS (AID 504865; active = well fitted curve in the direction sought with a large enough effect; an effect the other way counts as inactive or inconclusive;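 note: rhodamine fluorescence freed from ubiquitin-rhodamine substrate followed over time; top concentration of the series differs between compounds; % is set by controls: 0 for no effect and ±100 for the full control effect; nearly all actives have a fitted effect of over 35% in size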). To be noted: purified USP1/UAF1, Ub-rhodamine cleavage fluorescence; series mostly up to 54.9 µM. In short, it runs like this:
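USP1/UAF1 complex at 1 nM preincubated 15 min at room temperature with compound, then Ub-Rho substrate added at 150 nM final. Fluorescence (480/540 nm) read kinetically in 50 mM HEPES pH 7.8, 0.5 mM EDTA, 1 mM TCEP, 0.1 mg/ml BSA, 0.01% Tween-20.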

The mark [19] stands for this setting: measured here: cell count channel max response.
Where [20] appears, read: measured here: lipid channel max response.

Records with an inconclusive call do not appear. The source made the active and inactive calls. Unless noted, calls come from the whole dose curve; as a rule, active = well fitted curve in either direction with a large enough effect (not every such curve was filed as active); inconclusive = small, poorly fitted or top-dose-only effect, or another doubt; inactive = flat fitted curve, though single readings scatter. A value given as a limit tells only on which side of the number the result lay.

3',5'-cyclic-AMP phosphodiesterase 4B (Homo sapiens), sequence (Q07343 whole entry, looked up): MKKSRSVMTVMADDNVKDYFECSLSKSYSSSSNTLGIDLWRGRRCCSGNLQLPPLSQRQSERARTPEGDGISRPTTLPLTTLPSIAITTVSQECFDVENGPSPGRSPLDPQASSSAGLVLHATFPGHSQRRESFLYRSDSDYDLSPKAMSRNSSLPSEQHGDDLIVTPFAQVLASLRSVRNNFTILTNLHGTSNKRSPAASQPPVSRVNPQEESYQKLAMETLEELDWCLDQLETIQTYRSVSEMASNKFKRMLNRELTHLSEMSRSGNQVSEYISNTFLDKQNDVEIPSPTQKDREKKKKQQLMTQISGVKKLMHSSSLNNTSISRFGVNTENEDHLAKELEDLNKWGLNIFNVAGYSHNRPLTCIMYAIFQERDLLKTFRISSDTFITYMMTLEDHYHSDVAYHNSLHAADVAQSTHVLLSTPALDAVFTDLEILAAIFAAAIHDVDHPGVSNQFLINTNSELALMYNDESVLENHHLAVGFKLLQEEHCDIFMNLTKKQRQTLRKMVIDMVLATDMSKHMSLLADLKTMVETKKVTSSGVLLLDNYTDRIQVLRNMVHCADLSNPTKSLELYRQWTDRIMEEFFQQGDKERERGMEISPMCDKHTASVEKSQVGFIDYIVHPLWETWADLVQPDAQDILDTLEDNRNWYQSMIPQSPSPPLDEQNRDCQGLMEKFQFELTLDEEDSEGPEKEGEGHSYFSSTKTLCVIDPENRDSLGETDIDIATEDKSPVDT
Lysosomal acid glucosylceramidase (Homo sapiens), sequence (P04062 whole entry, looked up): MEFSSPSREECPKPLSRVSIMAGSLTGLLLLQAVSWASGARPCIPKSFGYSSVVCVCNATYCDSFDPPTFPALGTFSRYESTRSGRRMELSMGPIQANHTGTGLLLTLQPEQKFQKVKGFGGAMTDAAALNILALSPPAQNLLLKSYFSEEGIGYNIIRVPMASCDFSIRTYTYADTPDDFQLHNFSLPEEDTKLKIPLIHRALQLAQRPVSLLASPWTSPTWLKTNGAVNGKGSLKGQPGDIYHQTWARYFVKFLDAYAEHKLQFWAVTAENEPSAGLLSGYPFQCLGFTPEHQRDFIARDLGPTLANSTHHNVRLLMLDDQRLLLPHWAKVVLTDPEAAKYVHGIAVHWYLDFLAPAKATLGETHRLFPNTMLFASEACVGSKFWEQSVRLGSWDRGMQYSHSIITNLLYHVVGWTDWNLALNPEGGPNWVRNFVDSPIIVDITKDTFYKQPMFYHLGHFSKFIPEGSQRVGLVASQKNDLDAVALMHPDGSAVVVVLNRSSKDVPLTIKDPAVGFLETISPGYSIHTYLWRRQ
Glucocorticoid receptor (Homo sapiens), sequence (P04150 whole entry, looked up, the tested form may be a part): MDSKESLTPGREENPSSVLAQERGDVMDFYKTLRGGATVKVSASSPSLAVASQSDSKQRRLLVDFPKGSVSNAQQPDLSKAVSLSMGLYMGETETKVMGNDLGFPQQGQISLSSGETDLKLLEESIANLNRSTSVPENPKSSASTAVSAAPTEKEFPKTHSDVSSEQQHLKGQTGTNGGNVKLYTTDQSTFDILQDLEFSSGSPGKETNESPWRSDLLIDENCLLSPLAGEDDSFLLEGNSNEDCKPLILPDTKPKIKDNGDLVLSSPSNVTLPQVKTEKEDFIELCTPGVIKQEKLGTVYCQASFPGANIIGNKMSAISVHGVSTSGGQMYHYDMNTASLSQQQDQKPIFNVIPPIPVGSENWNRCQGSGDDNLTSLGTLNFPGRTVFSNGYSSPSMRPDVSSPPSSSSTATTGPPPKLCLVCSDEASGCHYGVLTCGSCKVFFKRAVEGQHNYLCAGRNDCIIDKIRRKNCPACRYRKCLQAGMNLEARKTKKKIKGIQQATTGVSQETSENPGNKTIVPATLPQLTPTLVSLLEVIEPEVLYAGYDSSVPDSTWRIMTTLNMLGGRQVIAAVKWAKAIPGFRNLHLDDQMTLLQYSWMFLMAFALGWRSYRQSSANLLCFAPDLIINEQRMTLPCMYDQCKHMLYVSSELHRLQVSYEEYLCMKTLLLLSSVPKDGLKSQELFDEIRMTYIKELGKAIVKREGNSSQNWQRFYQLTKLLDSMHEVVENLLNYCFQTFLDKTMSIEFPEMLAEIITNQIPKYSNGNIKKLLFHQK
Cytochrome P450 3A4 (Homo sapiens), sequence (P08684 whole entry, looked up): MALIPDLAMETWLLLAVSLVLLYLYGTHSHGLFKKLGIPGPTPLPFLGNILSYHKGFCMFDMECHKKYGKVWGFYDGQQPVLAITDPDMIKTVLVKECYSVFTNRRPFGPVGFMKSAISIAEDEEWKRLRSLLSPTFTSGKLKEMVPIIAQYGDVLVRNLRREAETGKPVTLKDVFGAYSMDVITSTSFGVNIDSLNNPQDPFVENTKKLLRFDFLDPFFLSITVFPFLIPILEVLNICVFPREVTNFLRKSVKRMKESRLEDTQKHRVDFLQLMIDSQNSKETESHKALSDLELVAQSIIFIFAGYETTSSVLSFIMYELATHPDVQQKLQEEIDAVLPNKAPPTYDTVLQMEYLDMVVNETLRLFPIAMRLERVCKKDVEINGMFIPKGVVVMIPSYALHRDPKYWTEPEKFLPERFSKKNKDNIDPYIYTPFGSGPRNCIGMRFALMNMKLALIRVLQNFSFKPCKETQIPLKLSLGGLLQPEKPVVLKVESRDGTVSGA
Cytochrome P450 1A2 (Homo sapiens), sequence (P05177 whole entry, looked up): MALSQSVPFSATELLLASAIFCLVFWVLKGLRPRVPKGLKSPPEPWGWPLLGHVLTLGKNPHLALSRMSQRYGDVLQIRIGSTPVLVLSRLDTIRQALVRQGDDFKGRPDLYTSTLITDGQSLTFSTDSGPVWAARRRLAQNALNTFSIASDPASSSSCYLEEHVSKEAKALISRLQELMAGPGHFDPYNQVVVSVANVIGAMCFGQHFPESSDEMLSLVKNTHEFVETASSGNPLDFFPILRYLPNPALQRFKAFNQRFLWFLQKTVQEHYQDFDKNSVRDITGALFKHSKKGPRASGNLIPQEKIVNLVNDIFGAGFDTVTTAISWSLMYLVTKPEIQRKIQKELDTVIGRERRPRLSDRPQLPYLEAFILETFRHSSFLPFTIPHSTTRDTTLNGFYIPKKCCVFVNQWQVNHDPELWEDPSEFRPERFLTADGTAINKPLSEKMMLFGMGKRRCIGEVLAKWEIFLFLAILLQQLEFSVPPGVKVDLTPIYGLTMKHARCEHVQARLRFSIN
Ubiquitin carboxyl-terminal hydrolase 1 (Homo sapiens), sequence (O94782 whole entry, looked up): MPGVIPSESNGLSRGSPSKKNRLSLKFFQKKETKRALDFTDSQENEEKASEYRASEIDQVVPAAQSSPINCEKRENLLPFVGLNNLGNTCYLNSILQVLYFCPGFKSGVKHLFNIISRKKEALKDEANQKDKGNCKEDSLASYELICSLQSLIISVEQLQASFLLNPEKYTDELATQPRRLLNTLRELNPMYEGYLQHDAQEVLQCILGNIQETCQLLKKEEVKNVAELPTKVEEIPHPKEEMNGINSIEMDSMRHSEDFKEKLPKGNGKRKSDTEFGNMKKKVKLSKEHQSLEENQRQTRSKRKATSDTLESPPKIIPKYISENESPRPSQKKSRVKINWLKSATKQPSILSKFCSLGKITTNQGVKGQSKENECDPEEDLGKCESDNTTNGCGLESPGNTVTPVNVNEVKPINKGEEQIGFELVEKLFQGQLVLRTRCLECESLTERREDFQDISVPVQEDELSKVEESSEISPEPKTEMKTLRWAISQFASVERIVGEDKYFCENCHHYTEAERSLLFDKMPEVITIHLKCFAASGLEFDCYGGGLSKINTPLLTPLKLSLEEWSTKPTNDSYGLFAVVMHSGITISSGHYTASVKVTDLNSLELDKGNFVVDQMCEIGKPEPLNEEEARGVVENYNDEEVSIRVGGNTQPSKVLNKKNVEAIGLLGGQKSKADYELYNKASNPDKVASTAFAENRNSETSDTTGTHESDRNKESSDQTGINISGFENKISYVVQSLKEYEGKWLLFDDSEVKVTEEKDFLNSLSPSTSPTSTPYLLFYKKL
Cytochrome P450 2D6 (Homo sapiens), sequence (P10635 whole entry, looked up): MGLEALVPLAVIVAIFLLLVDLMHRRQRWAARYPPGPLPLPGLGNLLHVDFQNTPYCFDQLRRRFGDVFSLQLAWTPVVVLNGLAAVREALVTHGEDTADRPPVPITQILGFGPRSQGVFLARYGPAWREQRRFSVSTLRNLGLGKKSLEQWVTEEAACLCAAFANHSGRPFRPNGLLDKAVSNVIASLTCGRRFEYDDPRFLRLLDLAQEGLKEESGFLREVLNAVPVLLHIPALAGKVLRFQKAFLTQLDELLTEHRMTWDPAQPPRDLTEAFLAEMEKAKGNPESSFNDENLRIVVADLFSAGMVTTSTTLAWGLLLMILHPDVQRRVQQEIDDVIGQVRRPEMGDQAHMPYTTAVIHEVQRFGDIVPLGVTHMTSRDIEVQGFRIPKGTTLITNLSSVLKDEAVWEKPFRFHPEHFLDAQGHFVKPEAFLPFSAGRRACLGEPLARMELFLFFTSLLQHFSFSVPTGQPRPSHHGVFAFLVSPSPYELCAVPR
Cytochrome P450 2C19 (Homo sapiens), sequence (P33261 whole entry, looked up): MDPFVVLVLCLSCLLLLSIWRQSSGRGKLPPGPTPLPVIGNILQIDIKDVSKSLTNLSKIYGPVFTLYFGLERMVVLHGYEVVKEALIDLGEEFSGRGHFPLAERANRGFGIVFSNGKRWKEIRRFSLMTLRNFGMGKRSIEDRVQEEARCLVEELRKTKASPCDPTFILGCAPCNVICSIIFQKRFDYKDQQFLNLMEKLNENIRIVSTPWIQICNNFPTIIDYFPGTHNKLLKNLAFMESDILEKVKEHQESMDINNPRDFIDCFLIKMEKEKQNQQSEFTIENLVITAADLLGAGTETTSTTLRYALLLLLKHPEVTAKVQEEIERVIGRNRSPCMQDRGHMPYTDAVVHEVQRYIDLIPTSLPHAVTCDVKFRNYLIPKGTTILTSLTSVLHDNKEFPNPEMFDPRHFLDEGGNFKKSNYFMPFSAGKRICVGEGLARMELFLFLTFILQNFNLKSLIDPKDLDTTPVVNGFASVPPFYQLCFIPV

As for `O=C(c1cccc(F)c1)N1CCC2(CCN(Cc3nccs3)CC2)CC1`, the Potency is > 11.4 µM (inactive) in experiment [1]; 1.58 µM (active) in experiment [3]; > 46 µM (inactive) in [5]; 15.8 µM (active) in experiment [7]; 1.58 µM (active) in experiment [8]. Also, the values for the activity change, negative = inhibition in [2] and in [9] were -8.17% (inactive) and 6.34% (inactive), respectively. In addition, the activity, negative = inhibition in [4] is -0.835% (inactive). For the same compound, the Potency result in [6] is “inactive”. For the same compound, the max response in [9] (setting [19]) came to 8.7%; in experiment [9] (setting [20]), 20.4%. Further, the outcome in [10] was inactive.

In the case of `CC(=O)N1CCC2(CCCN(Cc3ccccc3)C2)CC1`, the Potency is > 11.4 µM (inactive) in [1], > 46 µM (inactive) in experiment [5] and 2.51 µM (active) in [13]. The activity change, negative = inhibition in experiment [2] was -3.56% (inactive); in [9] it was 2.49% (inactive). Also, the Potency entry in experiment [3], in [11] and in experiment [12] was “inactive” in each case. For the same compound, in experiment [4], the activity, negative = inhibition is 9.01% (inactive). Also, the max response in experiment [9] (setting [19]) is -0.297%; in experiment [9] (setting [20]), 3.92%. Besides, the outcome in [10] was inactive.

In the case of `c1cncc(-c2nccc(-n3ccnc3)n2)c1`, the Potency in experiment [1] is > 11.4 µM (inactive); in [15], > 46 µM (inactive); in experiment [5], > 46 µM (inactive). Besides, the activity change, negative = inhibition was -19.4% (inactive) in [2], 1.68% (inactive) in experiment [14] and 7.22% (inactive) in experiment [9]. Moreover, the activity, negative = inhibition in [4] is -2.73% (inactive). In addition, the Potency result in experiment [11], in [12], in [16] and in experiment [18] was “inactive” throughout. In addition, the call in experiment [17] and in [10] was inactive. Moreover, the figures for the max response in experiment [9] (setting [19]) and in [9] (setting [20]) were 3.87% and 13.2%, respectively.

As for `O=C(Nc1cccc(F)c1)N1CC2(CCN(C(=O)c3cccc(F)c3)CC2)C1`, the Potency in experiment [1] was > 11.4 µM (inactive); in [5] it was > 46 µM (inactive). Besides, the results for the activity change, negative = inhibition in experiment [2], in [14] and in experiment [9] were -21.6% (inactive), 22.7% (inactive) and 1.48% (inactive), respectively. For the same compound, the activity, negative = inhibition in [4] is -4.12% (inactive). The Potency result in experiment [11] and in experiment [12] was “inactive” throughout. Moreover, the max response in experiment [9] (setting [19]) amounted to 1.76%; in experiment [9] (setting [20]), 6.4%. Moreover, in experiment [10], the outcome was inactive.

The values above are taken from PubChem BioAssay (NCATS).
